# Results taken from PubChem BioAssay (NCI).
# About 83,000 compounds went through this panel and 20% of them were active in at least one assay; those are over-represented in the sample as a whole.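 Percent growth is the endpoint: 0 to 100 indicates growth inhibition (40 means 60% inhibition), 0 means no net growth, and negative values indicate cell death.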 Calls of active or inactive are those of the source. The calls were made as follows: active = growth percent below 10; inactive = the rest.
# System: HL-60(TB) leukemia
# Test: NCI-60 one-dose screen, 48 h (100 = growth as untreated, 0 = no growth, -100 = all killed)
# Conditions: 10 µM unless noted
row,Structure (SMILES),growth
1,O=C(Nc1ccc(NS(=O)(=O)c2ccc(F)cc2)cc1)C12CC3CC(CC(C3)C1)C2,96.1% (inactive)
2,Cc1ccc(O)c(NC(=O)c2ccc(CNc3ccnc(C(F)(F)F)c3)cc2)c1,9.24% (active)
3,CN(C)c1ccc(/C=C/C(=O)c2ccc(Nc3nc(Nc4ccc(F)cc4)nc(Nc4ccc(Cl)cc4)n3)cc2)cc1,-70.5% (active)
4,COc1ccc(S(=O)(=O)Nc2cc(Sc3cccc4cccnc34)c(O)c3ccccc23)cc1,-18.8% (active)
5,Cc1ccc(-c2nc(N3CCCNCC3)c3oc(-c4ccc(C)cc4)nc3n2)cc1,-69.3% (active)
6,c1ccc(Sc2ncnc3ccccc23)cc1,74.1% (inactive)
7,Cc1cc2c(C(=O)NCC#N)cccc2n1-c1nc2c(c(NCc3ccccc3)n1)CCCC2,-23.5% (active)
8,COc1cc2c(cc1OCCCOc1cc3c(cc1OC)C(=O)N1CCC[C@H]1C=N3)C=CC(C)(C)O2,102% (inactive)
9,CCCCCCCCCCCCCCCCCc1nccn1CCO,64.4% (inactive)
10,O=C1CN(CCN2CC(=O)NC(=O)C2)CC(=O)N1,88% (inactive)
11,c1ccc(CN=C(NCc2ccccc2)NCc2ccccc2)cc1,49.9% (inactive)
12,COC(=O)c1ccc(NC(=O)CCl)cc1,81.6% (inactive)
13,c1ccc2c(-c3nccs3)c[nH]c2c1,85.1% (inactive)
14,COC(=O)c1ccc2cc(OC)c(OC)cc2c1,94.8% (inactive)
15,CCOC(=O)C(Nc1ccccc1)C(=O)OCC,101% (inactive)
16,COc1ccc(C/C(C)=C(\c2ccc(Cl)cc2)c2ccc(OCCN3CCCCCC3)cc2)cc1,30.7% (inactive)
17,O=C1/C(=C\c2ccc(Br)o2)SC(=S)N1CCc1ccc(O)cc1,42.2% (inactive)
18,N#C/C(=C\c1ccc(-c2ccc(Br)cc2)o1)c1nc(-c2cccs2)cs1,92.7% (inactive)
19,CCN(CC)CCCCCNc1cc(OC(=O)c2ccc(Cl)cc2)cc2cccnc12,6.96% (active)
20,O=[N+]([O-])c1ccc(N/N=C/C2CCCCCC2)c([N+](=O)[O-])c1,97.1% (inactive)
21,CCCCCCCCCCCCCCCCCCNCc1ccc(Cl)cc1,-65.8% (active)

row,Structure (SMILES),growth
1,O=c1[nH]c(Nc2ccc(S(=O)(=O)O)cc2)nc2nc(Nc3ccc(NC(=S)Nc4ccccc4)cc3)nc(-c3ccc(O)cc3O)c12,120% (inactive)
2,Cc1c2cnccc2c(C)c2c1c1cc(C#N)ccc1n2C,-48.8% (active)
3,Cc1c(Cl)cccc1NC(=O)c1sc2nc3c(cc2c1N)CN(Cc1ccccc1)CC3,-22.9% (active)
4,COc1ccc(-c2oc(=O)ccc2-c2cc(OC)c(OC)c(OC)c2)cc1O,-58.9% (active)
5,CN1CCN(Cc2ccc(NC(=O)c3cncc(C#Cc4c(N)ncc5ccccc45)c3)cc2C(F)(F)F)CC1,-53.2% (active)
6,COc1cccc(/C(C)=N/NC(=O)CSc2nc3ccccc3c(=O)n2CCc2ccc(S(N)(=O)=O)cc2)c1,58.5% (inactive)
7,Cc1ccc(S(=O)(=O)NCC[C@@H]2C[C@H]2c2cc3ccccc3s2)cc1,112% (inactive)
8,COc1ccc(C(O)(c2ccccc2)C(C(=O)O)c2ccccc2)cc1 (stereo unspecified),110% (inactive)
9,Cc1ccc(-c2nc3nc(-c4ccc(Cl)cc4)nc(N4CCCNCC4)c3o2)cc1,-67.6% (active)
10,Nc1nc(Nc2ccc(OCc3cccc(F)c3)cc2)c2c(n1)[nH]c1ccc(O)cc12,-64.8% (active)
11,O=C(c1cccc(Br)c1)N1CCN(c2ccnc3cc(Cl)ccc23)CC1,92.6% (inactive)
12,COc1cc(/C=C2\C(=O)N(CC(O)COc3cc(O)c4c(=O)cc(-c5ccccc5)oc4c3)c3ccccc32)cc(OC)c1O (stereo unspecified),80.5% (inactive)
13,O=c1cc2oc3cc(O)c(O)cc3c(-c3ccccc3O)c-2cc1O,103% (inactive)
14,COC(=O)c1nc(N)nc(C(=O)OC)c1C(=O)c1cccc2ccccc12,107% (inactive)
15,CN=c1ccc2nc3ccc(N)cc3sc-2c1,-27.1% (active)
16,CN(C)CCCN1c2ccccc2CCc2ccc(Cl)cc21,80.2% (inactive)
17,O=C(NS(=O)(=O)c1ccc2ccccc2c1)n1cc(-c2ccncc2)c(-c2ccc(Cl)c(O)c2)n1,43.3% (inactive)
18,CSc1nn2c(-c3cc4cc(Br)ccc4oc3=O)ccnc2c1C#N,102% (inactive)
19,COc1ccc2cc(-c3nc4ccccc4[nH]3)c(=O)oc2c1,81.2% (inactive)
20,CC/C(=C(/c1ccc(OCCN(C)C)cc1)c1ccc(OC(=O)CCC(=O)c2c(C)[nH]c(/C=C3\N=C(c4ccc[nH]4)C=C3OC)c2C)cc1)c1ccccc1,24.2% (inactive)
